In PubChem BioAssay AID652117 (Broad Institute, 2013) one finds outcome data, which are given here for 25 compounds.

Measured potencies and affinities stand elsewhere. Calls of active or inactive are those of the source.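 How the source made its calls: active means compounds whose fitted half-maximal cell-killing dose is no more than twice the top tested dose; inconclusive means flat moderate loss of cell viability, or an unreliable curve fit; inactive means the rest.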

The nature of the assay: loss of viability in HeLa cells – cell-based, ATP luminescence, dry powder, cytotoxicity control, dose response (AID 652117). As to conditions: CellTiter-Glo ATP luminescence, 48 h; series mostly up to 26 µM. On the technique in general: Cellular ATP, detected with luciferase, serves as a proxy for viable cell number.
On to `C=CCOc1ccc(CN2CCC(CCOc3ccccc3)(C(=O)N3CCCC3)CC2)cc1Cl`, for which the outcome was inactive. With `CCNC(=O)C1(CCOc2ccccc2)CCN(Cc2ccc(O)c(Cl)c2)CC1`, the result was inactive.

As to `C/C1=C\[C@@H](O)C(C)(C)CCCC2(C)OC2C[C@@H]1OC(=O)c1ccc(O)cc1` (stereo not given in full), the compound was called inactive. As to `CCOC(=O)C1(CCOc2ccccc2)CCN(C(=O)c2ccc(O)c(Cl)c2)CC1`, the outcome was inactive. To `C=CCOc1ccc(CN2CCC(CCOc3ccccc3)(C(=O)NC3CCCC3)CC2)cc1Cl` belongs “inactive”. For the compound `CCOC(=O)C1(CCOc2ccccc2)CCN(C(=O)OC(C)(C)C)CC1`, the compound was classed as inactive. Under `CCOC(=O)C1(CCOc2ccccc2)CCN(Cc2ccc(O)c(Cl)c2)CC1` stands “inactive”; under `CCOC(=O)C1(CCOc2ccccc2)CCN(Cc2ccc(OC)cc2)CC1`, “inactive”; under `CCOC(=O)C1(CCOc2ccccc2)CCN(Cc2ccc(OC)c(Cl)c2)CC1`, “inactive”.

Consider `CCOC(=O)C1(CCOC)CCCN(Cc2ccc(Cl)cc2)C1` (stereo not given), for which the call was inactive. Under `CCOC(=O)C1(CCOc2ccccc2)CCN(Cc2ccc(O)cc2)CC1` stands “inactive”; under `C=CCOc1ccc(CN2CCC(CCOc3ccccc3)(C(=O)OCC)CC2)cc1Cl`, “inactive”.

With `CCOC(=O)C1CCN(C(=O)OC(C)(C)C)CC1`, the result was inactive. Under `CCOC(=O)C1(Cc2ccccc2)CCN(Cc2ccc(O)c(Cl)c2)CC1` stands “inactive”. On to `O=C(N1CCCC1)C1(CCOc2ccccc2)CCN(Cc2ccc(O)c(Cl)c2)CC1`, for which the compound was called inactive.

As for `O=C(Nc1ccccc1)C1(CCOc2ccccc2)CCN(Cc2ccc(O)c(Cl)c2)CC1`, the result was inactive.

With `C=CCOc1ccc(CN2CCC(CCOc3ccccc3)(C(=O)N(C)CC)CC2)cc1Cl`, the call was inactive.

Turning to `CCOC(=O)C1(CCOC)CCN(Cc2ccc(O)c(Cl)c2)CC1`, the call was inactive. To `C=CCOc1ccc(CN2CCC(CCOc3ccccc3)(C(=O)NCC)CC2)cc1Cl` belongs “inactive”.

Consider `CCN(C)C(=O)C1(CCOc2ccccc2)CCN(Cc2ccc(O)c(Cl)c2)CC1`, for which the outcome was inactive. To `C/C1=C\C[C@H](OC(=O)c2ccc(O)cc2)/C(C)=C/[C@@H](O)C(C)(C)CCC1` belongs “inactive”; to `C=CCOc1ccc(CN2CCC(CCOc3ccccc3)(C(=O)O)CC2)cc1Cl`, “inactive”; to `CCOC(=O)C1(Cc2cccc(OC)c2)CCN(Cc2ccc(O)c(Cl)c2)CC1`, “inactive”. To `O=C(NC1CCCC1)C1(CCOc2ccccc2)CCN(Cc2ccc(O)c(Cl)c2)CC1` belongs “inactive”. As for `CCOC(=O)C1(CCOc2ccccc2)CCN(Cc2ccc3[nH]c(=O)oc3c2)CC1`, the outcome was inactive.
